Screen size: about 220,000 compounds; about 2,000 (0.91%) were called active. Not shown: some 2% with an inconclusive outcome. A selection follows. Entries with a potency or affinity are not part of this list. A number with no mark means an inactive call. Rule as the data show it: inconclusive = inhibition above about 80% without an active follow-up result; inactive = below that; test concentration not stated here.
Test: M. tuberculosis H37Rv growth inhibitors, H37Rv strain (AID 1626);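 also: bacteria incubated seven days before Alamar blue readout; 0% = bacteria only wells and 100% = bacteria with antibiotic wells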
Details: hits give high values, concentration not given here

Q: Which inhibition does the source give for `CS(=O)(=O)c1ccc(C(=O)OCC(=O)NC23CC4CC(CC(C4)C2)C3)cc1[N+](=O)[O-]` here?
A: 6.01%

Q: For `Cc1c(N=C2SCC(=O)N2/N=C\c2ccc(Br)cc2)c(=O)n(-c2ccccc2)n1C`, which inhibition is on record?
A: 2.9%

Q: With `Cn1c(N)c(C(=O)COC(=O)CCCc2nc3ccccc3s2)c(=O)n(C)c1=O` as the molecule, how does the inhibition read?
A: 3.44%

Q: Which inhibition does the source give for `COc1cc(C(=O)NCCc2ccc(S(=O)(=O)N3CCCC3)cc2)cc(OC)c1OC` here?
A: -6.26%

Q: For `CCCC1(C(=O)OCC)NC(c2ccc(O)cc2)C2C(=O)N(c3ccc4c(c3)OCCO4)C(=O)C21` (configuration not stated), which inhibition is on record?
A: 11.1%

Q: For `COc1cccc(NC(=O)NC2CCCc3ccccc32)c1` (configuration not stated), which inhibition is on record?
A: 0.07%

Q: For `O=C(O)CSc1c2c(nc3cc(C(=O)NCCN4CCOCC4)ccc13)CCC2`, which inhibition is on record?
A: -7.4%

Q: With `O=C(NCCCN1CCOCC1)c1ccc(CS(=O)(=O)Cc2ccc(Cl)cc2)o1` as the molecule, how does the inhibition read?
A: 2.9%

Q: Which inhibition does the source give for `O=c1oc2ccccc2c(Nc2ccccc2)c1[N+](=O)[O-]` here?
A: -3.06%

Q: With `Cc1ccc(Nc2c([N+](=O)[O-])c(=O)oc3ccccc23)cc1C` as the molecule, how does the inhibition read?
A: 60.5%

Q: For `CN1C(=O)NC(=O)/C(=C\C=C\c2ccccc2[N+](=O)[O-])C1=O`, which inhibition is on record?
A: 3.14%

Q: Which inhibition does the source give for `N#C/C(=C\c1ccc(N2CCOCC2)o1)C(=O)NCCc1ccccc1` here?
A: 1.46%

Q: Which inhibition does the source give for `N#C/C(=C/c1ccc(Br)s1)C(=O)NCCc1c[nH]c2ccccc12` here?
A: -14%

Q: With `O=C(Nc1ccccc1)N(Cc1ccccc1)Cc1ccccc1` as the molecule, how does the inhibition read?
A: 9.83%

Q: Which inhibition does the source give for `C=CCNC(=O)Nc1cc(Cl)ccc1OC` here?
A: -2.63%

Q: For `Cc1cc(C(=O)COc2ccc3ccc(=O)oc3c2)c(C)n1C`, which inhibition is on record?
A: -5.12%

Q: Which inhibition does the source give for `CC(=O)c1cccc(OCC(=O)c2cc(C)n(-c3cc(C)on3)c2C)c1` here?
A: 17.2%

Q: For `Cc1ccc2occ(C3N[C@H](C(=O)O)CS3)c(=O)c2c1` (some centres not stated), which inhibition is on record?
A: -2.55%

Q: For `COc1ccc(NS(=O)(=O)c2ccc3nc(COc4ccc(C#N)cc4)[nH]c3c2)cc1`, which inhibition is on record?
A: 12.1%

Q: With `COc1ccc(NS(=O)(=O)c2ccc3nc(COc4ccc5ccccc5c4)[nH]c3c2)cc1` as the molecule, how does the inhibition read?
A: 15.1%

Q: For `CC(=O)c1c(C)nn(CC(O)Cn2c3c(c4cc(C)ccc42)CCCC3=O)c1C` (configuration not stated), which inhibition is on record?
A: 7.8%

Q: With `COc1cccc(-n2nnc3c(=O)n(CC(=O)N4CCC(Cc5ccccc5)CC4)cnc32)c1` as the molecule, how does the inhibition read?
A: 2.62%

Q: With `COc1ccc(-n2nnc3c(=O)n(CC(=O)N4CCC(Cc5ccccc5)CC4)cnc32)cc1` as the molecule, how does the inhibition read?
A: -2.81%

Q: For `O=C1[C@@H]2[C@@H]3C[C@@H]([C@H]4ON=C(c5ccc(OCc6ccccc6)cc5)[C@@H]34)[C@@H]2C(=O)N1c1ccc2c(c1)OCO2`, which inhibition is on record?
A: 0.02%

Q: For `O=C(Nc1ccc(-c2cnco2)cc1)c1ccc(Cl)cc1`, which inhibition is on record?
A: -6.64%

Q: Which inhibition does the source give for `O=C(Nc1ccc(-c2cnco2)cc1)c1ccccc1` here?
A: 3.05%

Q: For `Cc1cc(C(C)(C)C)ccc1OCCn1ccnc1`, which inhibition is on record?
A: -6.1%

Q: With `O=C(Cc1ccccc1)N/N=C/c1ccccc1Cl` as the molecule, how does the inhibition read?
A: 7.74%

Q: Which inhibition does the source give for `CCOC(=O)c1cccc(NC(=O)CCc2nc(-c3ccccc3F)no2)c1` here?
A: 66.8%

Q: With `COc1ccc(-c2noc(CCCC(=O)Nc3ccc(C(N)=O)cc3)n2)cc1` as the molecule, how does the inhibition read?
A: -9.14%

Q: Which inhibition does the source give for `Cc1cccc(-c2noc(CCCC(=O)Nc3ccc(C(N)=O)cc3)n2)c1` here?
A: 0.64%

Q: For `Cc1cccc(-c2noc(CCC(=O)Nc3ccccc3)n2)c1`, which inhibition is on record?
A: 1.97%

Q: For `Cc1ccc(-c2noc(CCC(=O)Nc3ccccc3C)n2)cc1`, which inhibition is on record?
A: 13.8%

Q: For `Cc1cccc(-c2noc(CCC(=O)Nc3ccc(C(N)=O)cc3)n2)c1`, which inhibition is on record?
A: 0.33%

Q: Which inhibition does the source give for `CC(C)CNC(=O)CCc1nc(-c2ccccc2)no1` here?
A: -9.52%

Q: For `O=C(O)CCc1nc(-c2ccc(Cl)cc2)no1`, which inhibition is on record?
A: -0.01%

Q: Which inhibition does the source give for `O=C(CCc1ccccc1)NCCc1nc2ccccc2[nH]1` here?
A: -3.29%

Q: For `CCN(c1ccccc1)S(=O)(=O)c1ccc(Cl)c(NC(=O)CN2C(=O)NC3(CCCC3)C2=O)c1`, which inhibition is on record?
A: -9.72%

Q: Which inhibition does the source give for `CCC(C)(C(=O)NC1CCCC1)N(C)C(=O)c1ccccn1` (configuration not stated) here?
A: -3.46%

Q: With `COc1ccc2c(CC(=O)OCC(=O)c3ccccc3OC)coc2c1` as the molecule, how does the inhibition read?
A: 3.25%

Q: For `O=C(CN1CCCCCCC1)Nc1ccc(Cl)cc1Cl`, which inhibition is on record?
A: -1.9%

Q: Which inhibition does the source give for `CC1=NN(c2ccccc2)C(=O)/C1=C\c1sccc1C` here?
A: -4.07%

Q: Which inhibition does the source give for `COC(=O)c1ccc(/C=N/OCC(=O)NCc2ccc(F)cc2)cc1` here?
A: 6.23%

Q: For `CC(C)CC1NC2(C(=O)N(C)c3ccccc32)C2C(=O)N(C(C)C)C(=O)C12` (configuration not stated), which inhibition is on record?
A: 0.86%

Q: Which inhibition does the source give for `N#Cc1c(-c2ccccc2)nc2n(-c3ccccc3)nc(C(=O)Nc3ccccc3)n2c1=O` here?
A: 8.32%

Q: With `N#Cc1ccccc1CSc1nnc(Cc2ccccc2)o1` as the molecule, how does the inhibition read?
A: 0.34%

Q: With `CC(C)=Cc1c(O)nc2ccccn2c1=O` as the molecule, how does the inhibition read?
A: -3.05%

Q: For `Cc1c(NC(=O)CSCc2ccc(Br)cc2)c(=O)n(-c2ccccc2)n1C`, which inhibition is on record?
A: -6.02%

Q: For `NC(=O)c1ccc(NC(=O)CCCc2nc(-c3ccccc3Cl)no2)cc1`, which inhibition is on record?
A: -1.91%

Q: For `CCc1ccccc1NC(=O)CCc1nc(-c2ccc(C)cc2)no1`, which inhibition is on record?
A: -5.75%

Q: With `COc1ccccc1-c1noc(CCC(=O)Nc2ccccc2Cl)n1` as the molecule, how does the inhibition read?
A: -5.64%

Q: Which inhibition does the source give for `Cc1ccc(-c2noc(CCC(=O)Nc3ccc(C)cn3)n2)cc1` here?
A: 25.6%

Q: For `O=C(/C=C/c1ccco1)N(Cc1cccc(Br)c1)C1CCS(=O)(=O)C1` (configuration not stated), which inhibition is on record?
A: -13.6%

Q: For `Cc1ccc(NC(=O)c2ccc(N3CCOCC3)c([N+](=O)[O-])c2)cc1S(=O)(=O)N1CCOCC1`, which inhibition is on record?
A: 5.87%

Q: Which inhibition does the source give for `COc1cc(CNCC(C)C)cc(Br)c1OCC(=O)Nc1ccccc1` here?
A: 0.75%

Q: Which inhibition does the source give for `CCN(CC)CCNCc1cc(Cl)c(OCC(=O)Nc2ccccc2)c(OC)c1` here?
A: 7.36%

Q: For `O=C(Cn1c2[n+](c3ccccc31)CC(O)CS2)c1ccccc1` (configuration not stated), which inhibition is on record?
A: -6.67%

Q: Which inhibition does the source give for `CCC(=O)N1CCN(c2ccc(OC)cc2[N+](=O)[O-])CC1` here?
A: -1.32%

Q: With `NS(=O)(=O)c1ccc(-c2ccc(/C=C3\SC(=S)N(C4CCS(=O)(=O)C4)C3=O)o2)cc1` (configuration not stated) as the molecule, how does the inhibition read?
A: -2.38%

Q: For `NS(=O)(=O)c1ccc(-c2ccc(C=NC3CCS(=O)(=O)C3)o2)cc1` (configuration not stated), which inhibition is on record?
A: -11.7%

Q: Which inhibition does the source give for `CC(C)Cn1c(N)c(C(=O)COC(=O)c2ccc(F)cc2)c(=O)n(C)c1=O` here?
A: 6.86%

Q: With `CN(C)c1nc(N)nc(CSc2nnnn2-c2ccc(F)cc2)n1` as the molecule, how does the inhibition read?
A: -2.97%

Q: With `CC(=O)c1ccc(OC(=O)c2ccc(Br)o2)cc1` as the molecule, how does the inhibition read?
A: -1.59%

Q: With `CCCOc1ccc(OC(=O)c2ccc(Br)o2)cc1` as the molecule, how does the inhibition read?
A: 3.47%

Q: Which inhibition does the source give for `CCC(=O)NCCc1nc2ccccc2n1Cc1ccc(C)cc1` here?
A: -3.53%

Q: Which inhibition does the source give for `CCC(=O)Nc1nonc1-c1nc2ccccc2n1Cc1ccccc1` here?
A: 22.2%

Q: Which inhibition does the source give for `CCC(=O)Nc1nc2ccccc2n1CCN(C)C` here?
A: 0.79%

Q: For `CCC(=O)Nc1nc2ccccc2n1CCN(CC)CC`, which inhibition is on record?
A: -1.49%

Q: Which inhibition does the source give for `CCC(=O)NCCc1nc2ccccc2n1Cc1ccccc1` here?
A: -11.3%

Q: For `CC(=O)NCCc1nc2ccccc2n1Cc1ccc(Cl)cc1`, which inhibition is on record?
A: -2.45%

Q: Which inhibition does the source give for `NCCNC(=O)Cc1cccc(NC(=O)Cc2ccc(Nc3ncnc4c3ncn4[C@@H]3O[C@H](CO)[C@@H](O)[C@H]3O)cc2)c1` here?
A: 10.9%

Q: Which inhibition does the source give for `COc1ccc(C(=O)c2ccc3oc(-c4ccc(OC)cc4)c(C#CCCO)c3c2)cc1` here?
A: 6.95%

Q: Which inhibition does the source give for `Cc1ccccc1NC(=O)c1ccc(F)c(S(=O)(=O)N2CCCCC2)c1` here?
A: -2.34%

Q: For `CCn1cc(Br)c(C(=O)Nc2ccc(F)c(Cl)c2)n1`, which inhibition is on record?
A: -11.6%

Q: With `CCOCCCNC(=O)c1ccc(NC(C)=O)cc1` as the molecule, how does the inhibition read?
A: -8.03%

Q: For `CC(=O)C1=C(O)C(=O)N(C)C1c1ccccc1F` (configuration not stated), which inhibition is on record?
A: 0.41%

Q: With `CN(C[C@H](Cc1ccccc1)N(C[C@H](CC1CCCCC1)N(CCc1ccccc1)N=O)N=O)N=O` as the molecule, how does the inhibition read?
A: -1.37%

Q: For `CC(C)Sc1ncc(S(=O)(=O)c2ccccc2)c(=O)[nH]1`, which inhibition is on record?
A: -2.21%

Q: For `C=CCn1c(O)c(C(C)=Nc2ccc3c(c2)CCC3)c(=O)[nH]c1=O`, which inhibition is on record?
A: 54.5%

Q: For `CCCCn1c(O)c(C(CC)=Nc2ccc(C(=O)O)cc2)c(=O)[nH]c1=O`, which inhibition is on record?
A: -1.19%

Q: For `C=CCn1c(O)c(C(C)=Nc2ccc(NC(C)=O)cc2)c(=O)[nH]c1=O`, which inhibition is on record?
A: -0.17%

Q: Which inhibition does the source give for `CCCCn1c(O)c(C(CC)=Nc2ccc3c(c2)CCC3)c(=O)[nH]c1=O` here?
A: 74.9%

Q: With `CCCCn1c(O)c(C(CC)=Nc2ccc(OC)cc2OC)c(=O)[nH]c1=O` as the molecule, how does the inhibition read?
A: -1.05%

Q: For `C=CCn1c(O)c(C(C)=Nc2ccc(C(=O)O)cc2)c(=O)[nH]c1=O`, which inhibition is on record?
A: -11.5%

Q: Which inhibition does the source give for `CCCCn1c(O)c(C(C)=Nc2ccc(C(=O)O)cc2)c(=O)[nH]c1=O` here?
A: -16.2%

Q: Which inhibition does the source give for `CCCCn1c(O)c(C(C)=Nc2ccc3c(c2)CCC3)c(=O)[nH]c1=O` here?
A: 7.92%

Q: With `O=C(O)CC(CNS(=O)(=O)c1cccc2nsnc12)c1ccccc1` (configuration not stated) as the molecule, how does the inhibition read?
A: 2.51%

Q: For `O=C1CC(c2nc3ccccc3[nH]2)CN1c1cccc(C(F)(F)F)c1` (configuration not stated), which inhibition is on record?
A: 2.87%

Q: With `CN1CCN(C(=S)c2ccc(-c3cccc(Cl)c3Cl)o2)CC1` as the molecule, how does the inhibition read?
A: 2.93%

Q: For `Nc1c(Cl)ncnc1N/N=C/c1cccnc1`, which inhibition is on record?
A: 3.93%

Q: For `Cn1c(N2CCOCC2)cc(=O)n(C)c1=O`, which inhibition is on record?
A: -3.19%

Q: For `COc1ccc(CCNC(=O)CSCc2ccc([N+](=O)[O-])cc2)cc1OC`, which inhibition is on record?
A: -5.73%
